Screens (PubChem BioAssay)
This is one part of a sample in which hits are shown more often than they occur.
Dicer processing: inhibitors of human Dicer processing of pre-microRNA; Q9UPY3; 47,000 compounds, 6% hits; AID 1347074; cat-ELCCA pre-miR-21 Dicer processing, chemiluminescence; active compounds read high; z-score at 25 µM; in the data active means z-score above about 3, passing the limit was not always enough;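 further: higher signal means more uncleaved substrate so more Dicer inhibition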
Target sequence (Q9UPY3 whole entry, looked up): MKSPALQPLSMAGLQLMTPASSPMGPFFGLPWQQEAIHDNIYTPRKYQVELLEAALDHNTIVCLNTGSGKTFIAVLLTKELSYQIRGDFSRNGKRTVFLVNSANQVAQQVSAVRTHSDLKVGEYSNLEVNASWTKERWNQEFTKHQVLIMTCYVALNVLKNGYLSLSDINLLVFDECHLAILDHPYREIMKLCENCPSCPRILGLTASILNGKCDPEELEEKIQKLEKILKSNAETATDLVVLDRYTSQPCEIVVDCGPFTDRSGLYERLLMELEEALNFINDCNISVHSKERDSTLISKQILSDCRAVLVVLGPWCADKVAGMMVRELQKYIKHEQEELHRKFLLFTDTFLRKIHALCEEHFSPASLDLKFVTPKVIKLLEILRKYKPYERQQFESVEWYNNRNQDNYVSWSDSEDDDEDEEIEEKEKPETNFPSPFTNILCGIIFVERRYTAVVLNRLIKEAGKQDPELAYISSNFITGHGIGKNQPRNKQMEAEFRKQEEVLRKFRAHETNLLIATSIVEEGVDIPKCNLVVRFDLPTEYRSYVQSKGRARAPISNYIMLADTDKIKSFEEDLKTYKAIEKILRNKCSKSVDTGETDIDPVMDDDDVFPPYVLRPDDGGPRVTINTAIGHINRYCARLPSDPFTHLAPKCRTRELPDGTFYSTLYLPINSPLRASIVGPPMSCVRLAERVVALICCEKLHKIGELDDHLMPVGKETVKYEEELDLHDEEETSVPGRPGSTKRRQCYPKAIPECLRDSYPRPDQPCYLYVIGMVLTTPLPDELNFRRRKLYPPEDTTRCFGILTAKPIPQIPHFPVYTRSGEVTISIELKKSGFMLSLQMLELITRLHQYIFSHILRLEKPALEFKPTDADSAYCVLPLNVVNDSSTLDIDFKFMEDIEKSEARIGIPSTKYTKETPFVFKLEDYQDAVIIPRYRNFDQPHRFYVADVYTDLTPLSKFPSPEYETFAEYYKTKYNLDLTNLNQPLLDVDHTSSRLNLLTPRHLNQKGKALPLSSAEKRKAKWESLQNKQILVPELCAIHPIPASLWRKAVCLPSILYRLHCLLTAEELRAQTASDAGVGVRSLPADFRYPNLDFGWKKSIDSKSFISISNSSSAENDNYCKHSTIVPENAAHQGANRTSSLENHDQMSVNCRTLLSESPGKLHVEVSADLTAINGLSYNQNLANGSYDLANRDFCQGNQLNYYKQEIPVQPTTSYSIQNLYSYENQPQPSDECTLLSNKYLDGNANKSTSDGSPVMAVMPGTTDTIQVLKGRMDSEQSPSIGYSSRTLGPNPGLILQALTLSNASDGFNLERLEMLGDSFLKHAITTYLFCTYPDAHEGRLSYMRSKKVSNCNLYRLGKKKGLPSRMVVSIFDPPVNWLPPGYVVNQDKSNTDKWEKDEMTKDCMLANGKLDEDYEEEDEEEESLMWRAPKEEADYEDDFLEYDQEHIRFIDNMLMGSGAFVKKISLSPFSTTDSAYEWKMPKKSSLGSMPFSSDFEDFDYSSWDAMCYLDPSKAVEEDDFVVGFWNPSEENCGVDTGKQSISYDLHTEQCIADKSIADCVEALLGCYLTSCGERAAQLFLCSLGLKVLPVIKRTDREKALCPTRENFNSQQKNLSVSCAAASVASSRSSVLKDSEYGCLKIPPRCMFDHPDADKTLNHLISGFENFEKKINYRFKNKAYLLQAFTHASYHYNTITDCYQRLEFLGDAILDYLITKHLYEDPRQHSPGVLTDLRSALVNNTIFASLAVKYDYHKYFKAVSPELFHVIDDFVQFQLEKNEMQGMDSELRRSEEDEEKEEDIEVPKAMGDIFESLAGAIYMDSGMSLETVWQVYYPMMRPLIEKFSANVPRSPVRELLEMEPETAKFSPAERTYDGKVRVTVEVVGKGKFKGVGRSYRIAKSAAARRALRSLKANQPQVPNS
Large screens that a line does not name were inactive.

COc1ccc(-c2cc3nccc(-c4ccccc4O)n3n2)cc1	none
CC(=O)N(C(C)=O)n1c(C)nc2c(sc3nnc(-c4ccccc4)c(-c4ccccc4)c32)c1=O	none
O=c1nc(SCc2c(Cl)cccc2Cl)nc(-c2ccc(Cl)cc2)[nH]1	Dicer processing 5.89
NNC(=O)c1cc(-c2ccccc2)n[nH]1	none
CCn1c(C(O)c2ccc(N(C)C)cc2)nc2ccccc21 (stereo not given)	none
CCSCCOC(=O)C1=C(C)NC2=C(C(=O)CC(c3ccccc3)C2)C1c1ccc(F)cc1 (stereo not given)	none
Clc1ccccc1Nc1nc(-c2ccccc2)cs1	none
CCCOC(=O)C1=C(C)NC2=C(C(=O)CC(c3cccs3)C2)C1c1ccc(F)cc1 (stereo not given)	none
O=C(O)CSCC(=O)Nc1ccc(C(F)(F)F)cn1	none
O=c1oc2ccccc2c(O)c1[N+](=O)[O-]	none
Nc1ccccc1N1C(=O)c2cccc3cccc(c23)C1=O	none
Cn1c(=O)c2c(c3ccccc31)OC(=O)CC2c1c(F)cccc1Cl (stereo not given)	none
Clc1ccc(Oc2nc(-c3ccncc3)nc3ccccc23)cc1	none
Fc1ccccc1CN1CCN(CCCc2ccccc2)CC1	none
S=C(NCc1csc2ccccc12)NCC1CC1	Dicer processing 4
O=C1CN(C(=O)CN2CCOCC2)c2ccccc2N1	none
FC(F)(F)c1ccc(SC2c3ccccc3-c3ccccc32)nc1	none
COc1ccc(CCNc2ccc(C(F)(F)F)cc2[N+](=O)[O-])cc1OC	none
Cn1c(=O)c2c(nc(Sc3ccccc3N)n2C)n(C)c1=O	none
Cn1nc(-c2ccc(Sc3ccc(Cl)cc3)s2)cc1C(F)(F)F	none
Cc1cccc(/C=C/c2nn3c(-c4ccco4)nnc3s2)c1	Dicer processing 3.4
CC1CCN(C(=O)CN2C(=O)C(=O)c3ccccc32)CC1	none
COC(=O)CS(=O)(=O)c1cc(C)c(Cl)cc1Cl	none
O=c1[nH]c2ccccc2cc1-c1noc(-c2cccs2)n1	none
COc1ccc(C(C#N)=C2SCCS2)cc1	none
COc1ccc(C2CC(=O)C3=C(C2)NC(C)=C(C#N)C3c2ccc(OC(C)=O)c(OC)c2)cc1 (stereo not given)	none
CSc1nc(-c2ccc(C(F)(F)F)cc2)nc(N)c1C#N	none
Cc1c(S(=O)(=O)Oc2ccccc2Cl)sc2ccc(Cl)cc12	none
O=C(Oc1c(-c2ccccc2)c(=O)n2c3c(c4cccc1c42)CCCC3)c1ccc([N+](=O)[O-])cc1	none
COc1ccc(CN2CCN(Cc3ccncc3)CC2)cc1Br	none
CCN1C(=O)C2(/C(=C(/O)c3ccc(F)cc3)C(=O)C(=O)N2CCCN2CCOCC2)c2ccccc21 (stereo not given)	none
O=C(O)/C=C\C(=O)Nc1ccccc1Sc1nccc(C(F)(F)F)n1	none
Cc1nc2sccn2c1-c1csc(Nc2ccc(Br)cc2)n1	Dicer processing 4.21
CN(C)C(=O)Nc1ccc(C(C)(C)C)cc1NC(=O)N(C)C	none
CC(C)(C)OC(=O)N/N=C\c1cccc2ccccc12	none
COc1ccc2cc(C(=O)c3ccc(Cl)c(C)c3)oc2c1	none
O=C1c2ccccc2C(=O)N1CNc1ccc(I)cc1F	none
Cc1cc(Oc2nc3c(c(=O)n(C)c(=O)n3C)n2C)cc(C)c1Cl	Dicer processing 3.8
O=C(NCc1ccc2c(c1)OCO2)C1CC(c2cccc(Br)c2)=NO1 (stereo not given)	none
Oc1ccc(Cc2nc3ccccc3[nH]2)cc1	none
O=C(O)c1c(N2CCCCC2)ccc([N+](=O)[O-])c1N1CCCCC1	none
CCOC(=O)c1c(C)n(C)c2cc(-c3ccc(CC)cc3)c(O)cc12	Dicer processing 3.5
COc1cccc(-n2c(N)c(C#N)c3ccc([N+](=O)[O-])cc3c2=O)c1	none
Cc1ccnc(SCc2cc(=O)n3c(nc4ccccc43)[nH]2)n1	none
CS/C(=C(/C#N)S(=O)(=O)C(C)C)N1CCCCC1	Dicer processing 4.2
CCCc1cc(-c2n[nH]c(C)c2-c2ccc(C(=O)OCC)o2)c(O)cc1O	Dicer processing 3.9
COc1ccc(-c2nc3n(n2)C(=O)CC(c2ccc(Cl)cc2)S3)cc1 (stereo not given)	Dicer processing 4.5
CCOC(=O)c1c(NC(=O)CC)sc(C)c1C	none
O=C(CC1(O)C(=O)N(CCc2ccccc2)c2ccc(Br)cc21)c1ccco1 (stereo not given)	none
CN1c2ccccc2C(=O)NC1c1cc(Br)cs1 (stereo not given)	none
COc1ccc(-c2csc(Nc3ccc(N(C)C)cc3)n2)cc1	none
CNC(=S)N/N=C/c1ccccc1Cl	none
CC(=O)Nc1nc2ccc(NC(=O)c3sc4ccccc4c3Cl)cc2s1	none
COc1cc2nc(NC(=O)c3ccco3)sc(=O)c2cc1OC	none
O=c1oc(-c2ccco2)nc2cc(Cl)ccc12	none
Cc1ccc(Sc2ccc(C(=O)c3ccccc3)cc2)cc1	none
CC(C(=O)O)c1cccc(Oc2ccccc2)c1 (stereo not given)	none
CCOC(=O)c1cc(C(=O)/C=C/N(C)C)on1	none
CCCCOC(=O)n1c(=O)oc2cc(S(=O)(=O)Nc3ccc(C)cc3)ccc21	Dicer processing 3.3
Cc1ccc(NC(=O)CC(CC(=O)O)c2ccccc2)nc1 (stereo not given)	Dicer processing 3.7
CC(C)N(C(=O)CSc1nc2ccccc2s1)c1ccccc1	none
CCOC(=S)SCc1c(F)cccc1Cl	Dicer processing 4.3
CC(C)(C)c1cc2nc(C(F)(F)F)cc(Sc3ccc(Cl)cc3)n2n1	none
O=C(CSc1nc2ccccc2nc1N1CCCC1)NCc1ccco1	none
O=C1CC(c2ccccc2)CC(O)=C1C=Nc1cc(C(F)(F)F)cc(C(F)(F)F)c1 (stereo not given)	none
CCCC(=O)N1CC2(C(C)C)CN(C(=O)CCC)CC(C(C)C)(C1)C2=O	none
COC(=O)CNC(=O)NC12CC3CC(CC(C3)C1)C2	none
CCOC(=O)C1=C(C)NC2=C(C(=O)CC(c3ccc(OC)cc3)C2)C1c1ccc(O)c(OC)c1 (stereo not given)	none
O=C1OC2(O)C3C4C=CC(C4)C3C(=O)N2c2ccccc21 (stereo not given)	Dicer processing 4.9
COC(=O)c1sc(NC(C)=O)nc1C	none
CCOC(=O)COc1nc(-c2ccccc2)cc(-c2ccccc2)c1C#N	none
CCOc1ccc(C2C(C(=O)OC(C)C)=C(C)NC3=C2C(=O)CC(c2ccccc2)C3)cc1 (stereo not given)	none
NCCc1nnc(SCc2ccccc2Cl)o1	none
CNC(=O)N(C1=NCCCCC1)c1ccccc1	none
COC(=O)C(O)(NC(=O)c1ccccc1Cl)C(F)(F)F (stereo not given)	Dicer processing 3.9
COCCCNC1=C(C#N)C(=O)NC(c2cccs2)S1 (stereo not given)	Dicer processing 3.1
Cn1ccc(NC(=O)NC(=O)c2c(Cl)cccc2Cl)n1	none
CC(C)OC(=O)Cn1c(=O)oc2ccccc21	Dicer processing 4
Cc1nc(C)c(-c2n[nH]c(=S)n2-c2ccccc2C(F)(F)F)s1	none
Oc1ccc(C2Oc3ccccc3C3CC(c4ccccc4O)=NN32)cc1 (stereo not given)	Dicer processing 18
CC1=C(C)CC(C(=O)c2cc(C)ccc2C)C(C(=O)O)C1 (stereo not given)	none
COc1ccccc1C1C(C(=O)OCC2CCCO2)=C(C)NC2=C1C(=O)CC(C)(C)C2 (stereo not given)	none
COc1cccc(C2Oc3ccccc3C3CC(c4ccccc4O)=NN32)c1 (stereo not given)	none
O=C1C(=O)N(c2ccccc2)C(c2ccccc2)/C1=C(/O)c1ccc(Br)cc1 (stereo not given)	none
C=C(C)Cn1c(SCCC)nc2sc3c(c2c1=O)CC(C)(C)OC3	none
COc1ccccc1C1C2=C(Nc3c1c(=O)n(C)c(=O)n3C)c1ccccc1C2=O (stereo not given)	none
O=c1oc2c(o1)=C(c1ccccc1)S(=O)(=O)C=2c1ccccc1	none
O=c1c(N2CCCCC2)c(N2CCCCC2)c1=O	Dicer processing 7.35
CCNC(=S)Nc1sc(C)c(C)c1C(=O)OCC	Dicer processing 5.3
Cc1cc2n(n1)C(c1ccsc1)Nc1ccccc1-2 (stereo not given)	none
